Source: the supplement of paper PMC13380429

Tested on: Vero E6 infected with SARS-CoV-2
Experiment: inhibition of SARS-CoV-2 cytopathic effect; higher = more antiviral protection, active = above 15
Details: 48 h

Measured: inhibition of SARS-CoV-2 cytopathic effect

CC(C)=CCC[C@](C)(O)[C@H]1CC[C@]2(C)[C@@H]1[C@H](O)C[C@@H]1[C@@]3(C)CC[C@H](O)C(C)(C)[C@@H]3[C@@H](O)C[C@]12C [hemomex-s]
inactive: 1 nM -1.07% | 8.33 nM 0.12% | 100 nM 5.17% | 833.33 nM -0.7% | 10000 nM 0.84%

Cc1nc2c(c(=O)[nH]1)CSCC2
inactive: 1 nM 1.12% | 8.33 nM -1.82% | 100 nM 0.46% | 833.33 nM 0.11% | 10000 nM 4.1%

C=CCNc1nc(NCC=C)nc(N2CCN(C(c3ccc(F)cc3)c3ccc(F)cc3)CC2)n1 [almitrine]
inactive: 1 nM -6.44% | 8.33 nM -3.95% | 100 nM -7.43% | 833.33 nM -4.59% | 10000 nM -8.59%

NC(=O)N1C(=O)/C(=C(\O)c2cccs2)c2cc(Cl)ccc21 [tenidap]
inactive: 1 nM 1.19% | 8.33 nM 1.1% | 100 nM 0.33% | 833.33 nM 1.99% | 10000 nM -5.52%
